PfGluPho inh: PfG6PD (Plasmodium falciparum) enzyme inhibition | PfGluPho enzyme, NADPH resazurin-diaphorase fluorescence | inhibition, % at 20 µM | 350,000 tested, 0.78% active;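 active means inhibition reaching at least a set limit at 20 µM in the primary screen, cut at about 59% in these data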;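 further: 0% = DMSO wells with substrate and 100% = DMSO wells lacking glucose-6-phosphate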
ALR inh: inhibitors of human sulfhydryl oxidase ALR; P55789; 290,000 tested, 3.8% active; AID 485317; inhibition, % (no concentration beside the values); purified ALR, DTT oxidation, H2O2 HRP-luminol luminescence;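 active means mean replicate inhibition above about 79%, with every replicate also reaching it, limit read from the data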
Target sequence (P55789 whole entry, looked up): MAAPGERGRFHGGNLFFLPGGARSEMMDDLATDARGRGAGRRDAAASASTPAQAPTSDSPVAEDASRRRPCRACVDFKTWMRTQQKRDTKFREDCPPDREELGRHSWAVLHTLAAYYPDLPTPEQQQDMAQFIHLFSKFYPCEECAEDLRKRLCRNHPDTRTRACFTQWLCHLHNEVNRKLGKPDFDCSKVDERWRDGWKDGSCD
Cardio protect: modulators protecting cardiomyocytes from myocardial damage; 360,000 tested, 0.63% active; protection from H2O2 cell death, % at 20 µM; H9c2 cardiomyocytes, H2O2 injury protection, ATPLite, 2 h;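 active means compounds giving at least 50% protection of heart cells from peroxide-induced death in the single-dose screen, raw or plate-pattern-corrected value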;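 further: 0% = DMSO wells with peroxide and 100% = DMSO wells without peroxide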
PfM18AAP inh: blocks P. falciparum M18 aspartyl aminopeptidase; recombinant PfM18AAP, H-Glu-NHMec fluorogenic cleavage; inhibition, % at 7.35 µM; 290,000 tested, 1.2% active; AID 1822;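 active means inhibition above the campaign mean inhibition over all tested compounds plus 3 SD, cut at about 28% in these data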;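 further: 0% = plate median of test compound wells and 100% = 2 mM ZnCl2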
PHOSPHO1 block: blocks human PHOSPHO1 phosphatase activity. Q8TCT1. AID 1565. recombinant PHOSPHO1, absorbance phosphatase assay. inhibition, % at 13.3 µM. 290,000 tested, 1.1% active; in the data active means inhibition above about 60%
Target sequence (Q8TCT1 whole entry, looked up): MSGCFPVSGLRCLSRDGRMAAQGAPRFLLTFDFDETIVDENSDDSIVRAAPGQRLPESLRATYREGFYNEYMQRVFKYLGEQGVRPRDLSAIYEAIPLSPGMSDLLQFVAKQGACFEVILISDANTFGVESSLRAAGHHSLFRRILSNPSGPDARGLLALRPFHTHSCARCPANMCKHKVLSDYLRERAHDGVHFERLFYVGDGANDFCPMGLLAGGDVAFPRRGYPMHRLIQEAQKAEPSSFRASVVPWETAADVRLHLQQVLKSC
An asterisk follows results filed as active. A selection: hits, their analogues and other compounds. The true share with any hit is near 5.6%.

Results for CCCC(=O)Nc1sc(C)c(-c2ccc(OC)cc2)c1C#N ?
PfGluPho inh: -1; Cardio protect: 3; PfM18AAP inh: 0; PHOSPHO1 block: 1

How did COc1ccc(NC(=O)CSc2nnc(CCC(=O)O)c(=O)n2N)cc1 do in these assays?
PfGluPho inh: 8; ALR inh: 98*; Cardio protect: 1; PfM18AAP inh: -52; PHOSPHO1 block: 32

What do the screens show for `COc1ccc(C(=O)NNC(=S)NC(=O)c2ccc(OC)cc2)cc1`?
PfGluPho inh: -34; ALR inh: 62; Cardio protect: 15; PfM18AAP inh: -2; PHOSPHO1 block: -172

How did CC(Sc1nc2ccccc2s1)C(=O)c1c(N)n(C)c(=O)n(C)c1=O (configuration not stated) do in these assays?
PfGluPho inh: 8; ALR inh: 99*; Cardio protect: 1; PfM18AAP inh: -16; PHOSPHO1 block: -42

What do the screens show for `COc1cccc(NC(=O)C(OC(=O)c2ccc([N+](=O)[O-])o2)c2ccccc2)c1` (configuration not stated)?
PfGluPho inh: 16; ALR inh: -45; Cardio protect: 28; PfM18AAP inh: -4; PHOSPHO1 block: 1

Results for CN1CCN(C(=O)CCn2c(=S)[nH]c3ccccc3c2=O)CC1 ?
PfGluPho inh: 1; Cardio protect: 7

How did C#CCN(CC=C)C(=O)c1ccc2nc(C3CCCCC3)oc2c1 do in these assays?
PfGluPho inh: 4; Cardio protect: 5; PfM18AAP inh: 4; PHOSPHO1 block: 40

Results for CC(=O)NN1C(=O)/C(=C/c2ccc(Br)o2)SC1=S ?
PfGluPho inh: 13; ALR inh: -3; Cardio protect: 17; PfM18AAP inh: 18; PHOSPHO1 block: 87*

How did N#Cc1ccccc1C[C@H](N)C(=O)NC[C@H]1O[C@@H](n2ccc(N)nc2=O)[C@H](O)[C@@H]1O do in these assays?
PfGluPho inh: -22; Cardio protect: -3

What do the screens show for `O=C(O[C@@H]1Cc2c(O)cc(O)cc2O[C@@H]1c1cc(O)c(O)c(O)c1)c1cc(O)c(O)c(O)c1`?
PfM18AAP inh: 64*; PHOSPHO1 block: 16

How did Nc1ccccc1C#Cc1ccc2[nH]ccc2c1 do in these assays?
PfGluPho inh: -6; ALR inh: 97*; Cardio protect: -22

How did CCOC(=O)N1CCN(CC(O)COc2ccccc2C(C)C)CC1 (configuration not stated) do in these assays?
PfGluPho inh: 0; ALR inh: -3; Cardio protect: -9; PfM18AAP inh: -9; PHOSPHO1 block: 45

Results for Cc1nc2ccc(S(=O)(=O)N(C)CC(=O)NCc3ccc(N(C)C)cc3)cc2s1 ?
PfGluPho inh: 21; ALR inh: 85*; Cardio protect: 2; PfM18AAP inh: 10; PHOSPHO1 block: 58

How did C#CCn1c(=NC(=O)CSCC(=O)N2CCOCC2)sc2ccccc21 do in these assays?
PfGluPho inh: -10; ALR inh: 96*; Cardio protect: -4; PfM18AAP inh: -11; PHOSPHO1 block: 12

How did Cc1ccc(C)c(C(=O)c2c(C)nc3sccn23)c1 do in these assays?
PfGluPho inh: 1; ALR inh: 2; Cardio protect: -9; PfM18AAP inh: -5; PHOSPHO1 block: -11

Results for CC(C)=CC1C(C(=O)Nc2ccc(S(=O)(=O)N3CCOCC3)cc2)C1(C)C (configuration not stated) ?
PfGluPho inh: 24; Cardio protect: -6

What do the screens show for `O=C(CCl)NCc1c(Cl)cccc1-n1cccc1`?
PfGluPho inh: -7; ALR inh: 96*; Cardio protect: 12; PfM18AAP inh: 2; PHOSPHO1 block: 26

How did O=C(c1cc(COc2ccc(F)cc2F)on1)N1CCCC(c2ccccc2)C1 (configuration not stated) do in these assays?
PfGluPho inh: -1; ALR inh: -1; Cardio protect: -12; PfM18AAP inh: -4; PHOSPHO1 block: 60*

How did O=C(O)c1cccc(Nc2c3ccccc3nc3ccccc23)c1 do in these assays?
PfGluPho inh: 3; ALR inh: -3; Cardio protect: -2; PfM18AAP inh: 5; PHOSPHO1 block: 45

How did c1ccc(Cc2noc(CN3CCC(CN4CCOCC4)CC3)n2)cc1 do in these assays?
PfGluPho inh: -3; ALR inh: -2; Cardio protect: 7; PfM18AAP inh: -6; PHOSPHO1 block: 61*

Results for O=C(COC(=O)/C=C/c1cn(-c2ccccc2)nc1-c1ccc2c(c1)OCCO2)NC1CCS(=O)(=O)C1 (configuration not stated) ?
PfGluPho inh: -1; ALR inh: 2; Cardio protect: 57*; PfM18AAP inh: 1; PHOSPHO1 block: 15

What do the screens show for `CCOC(=O)NNc1ccccc1`?
PfGluPho inh: 13; ALR inh: -9; Cardio protect: -2; PfM18AAP inh: 0; PHOSPHO1 block: -37

Results for Cc1nc2ccc(C(=O)Nc3cccc(OCC(=O)N(C)C)c3)cn2c1N(C)CC1CCCCC1 ?
Cardio protect: 5

How did CCCCC(=O)OCC(=O)Nc1ccc(SC(F)F)cc1 do in these assays?
PfGluPho inh: 25; ALR inh: 98*; Cardio protect: 5; PfM18AAP inh: 4; PHOSPHO1 block: 25

What do the screens show for `Cc1cc(NC(=O)CSc2nnc(-c3ccc(Br)o3)n2Cc2ccccc2)no1`?
PfGluPho inh: 6; ALR inh: -18; Cardio protect: 6; PfM18AAP inh: 4; PHOSPHO1 block: 66*

How did O=c1oc2ccccc2cc1-c1ccc(O)cc1 do in these assays?
PfGluPho inh: 3; ALR inh: 95*; Cardio protect: -5; PfM18AAP inh: 3; PHOSPHO1 block: -3

What do the screens show for `Cc1ccccc1N=Cc1cc2c(cc1[N+](=O)[O-])OCO2`?
PfGluPho inh: 42; ALR inh: 66; Cardio protect: 62*; PfM18AAP inh: 22; PHOSPHO1 block: -14

Results for COc1cc(/C=N/NC(=O)c2c(-c3c(Cl)cccc3Cl)noc2C)ccc1OCC(N)=O ?
PfGluPho inh: -1; Cardio protect: 23; PfM18AAP inh: 5

How did CC1CN(Cc2ccccc2)C(=O)NC1=O (configuration not stated) do in these assays?
PfGluPho inh: -16; Cardio protect: 9

What do the screens show for `CC1=NNC(=O)C1CCC(=O)N/N=C/c1c(Cl)cccc1Cl` (configuration not stated)?
PfGluPho inh: -6; ALR inh: -3; Cardio protect: -2; PfM18AAP inh: -6; PHOSPHO1 block: 65*

Results for CCCCNC(=O)c1onc(CCl)c1C(=O)OC ?
PfGluPho inh: 16; ALR inh: 97*; Cardio protect: 6; PfM18AAP inh: 3; PHOSPHO1 block: 35

Results for Cc1ccc2occ(C3NC(C(=O)O)CS3)c(=O)c2c1 (configuration not stated) ?
PfGluPho inh: 21; ALR inh: 98*; Cardio protect: 1; PfM18AAP inh: 31*; PHOSPHO1 block: 1

Results for c1ccc(CCNc2ccc3nncn3n2)cc1 ?
PfGluPho inh: 0; ALR inh: -7; Cardio protect: 9; PfM18AAP inh: 4; PHOSPHO1 block: 16

What do the screens show for `C[C@H]1CN([C@@H](C)CO)C(=O)CCCn2nncc2CO[C@H]1CN(C)C(=O)Nc1cccc2ccccc12`?
Cardio protect: 5

Results for COCCNC(=O)Cn1cnc2c(cnn2-c2ccc(C)cc2)c1=O ?
PfGluPho inh: -9; ALR inh: 0; Cardio protect: 11; PfM18AAP inh: -5; PHOSPHO1 block: 14

How did Cc1cc(S(=O)(=O)Nc2ccc(C(=O)NCCCN3CCCC3=O)cc2)ccc1F do in these assays?
PfGluPho inh: -4; ALR inh: 3; Cardio protect: 9

Screens: PubChem, several laboratories
